# Measured values taken from PubChem BioAssay AID588342 (National Center for Advancing Translational Sciences (NCATS), 2011).
# Several values for one entry are separate records, joined by “and”; a condition that tells them apart may be missing. Equal entries are not always repeated. In all, about 360,000 compounds went through this assay and about 25,000 (6.9%) were called active. Not shown: some 9% with an inconclusive outcome. For the sample, actives were picked, then their nearest neighbours and some compounds at random. Values without a mark were called inactive. Calls come from the whole dose curve; as a rule, active = well fitted inhibition curve with a large enough effect; inconclusive = small, poorly fitted or top-dose-only effect; inactive = flat fitted curve, though single readings scatter.
# Molecular target: Luciferin 4-monooxygenase (Photinus pyralis) (UniProt P08659)
# Sequence (P08659 whole entry, looked up): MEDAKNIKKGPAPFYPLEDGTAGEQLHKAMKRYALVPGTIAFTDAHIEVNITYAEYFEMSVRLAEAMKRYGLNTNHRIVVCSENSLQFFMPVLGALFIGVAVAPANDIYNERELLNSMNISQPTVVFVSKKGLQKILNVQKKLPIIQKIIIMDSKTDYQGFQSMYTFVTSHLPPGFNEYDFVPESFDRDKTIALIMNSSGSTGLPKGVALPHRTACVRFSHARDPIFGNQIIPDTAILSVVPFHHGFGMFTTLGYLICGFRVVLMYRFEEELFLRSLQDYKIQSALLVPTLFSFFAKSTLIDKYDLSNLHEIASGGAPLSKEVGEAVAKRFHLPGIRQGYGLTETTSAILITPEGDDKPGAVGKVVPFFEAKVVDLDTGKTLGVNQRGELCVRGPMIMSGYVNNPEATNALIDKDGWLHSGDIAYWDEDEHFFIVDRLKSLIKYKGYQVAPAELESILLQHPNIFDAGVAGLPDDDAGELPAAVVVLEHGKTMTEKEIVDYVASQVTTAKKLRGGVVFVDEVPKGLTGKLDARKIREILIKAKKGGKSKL
# Test: qHTS profiling assay for firefly luciferase inhibitor/activator using purifed enzyme and Km concentrations of substrates (counterscreen for miR-21 project); note: nearly all actives have a fitted effect of over 55% in size;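 for activity change, negative = inhibition: plate controls were vehicle for no effect and reference inhibitor for full effect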
# Conditions: purified FLuc, luminescence inhibition; series mostly up to 57.5 µM; activity change, negative = inhibition: at the top concentration
# Method in brief: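 Purified P. pyralis luciferase (10nM final) with 10uM D-luciferin and 10uM ATP (Km levels) in 50mM Tris acetate pH 7.5, 10mM Mg acetate, 0.01% Tween-20, 0.05% BSA; qHTS 6-point titration, ~60 µM downward; luminescence read.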
# Potency is the fitted concentration of half-maximal effect.
Compound,"activity change, negative = inhibition",Potency
CSc1ccccc1OCc1cc(C(=O)N(C)CCc2c(C)n[nH]c2C)no1,-1.04%,–
CC(C)(COC(=O)Nc1ccccc1)COC(=O)Nc1ccccc1,-14.3%,–
c1ccc(-c2cc(-c3ccccc3)[nH]n2)cc1,–,7.57 µM (active)
CN(Cc1cnccn1)C(=O)c1cc(COc2cccc(C(F)(F)F)c2)on1,-18.1%,–
COc1ccc(Cn2ccnc2SCC(=O)Nc2ccc3c(c2)OCO3)cc1,-1.75%,–
O=C(CSc1nnc(-c2ccc(NS(=O)(=O)c3ccccc3)cc2)o1)NCC1CCCO1 (stereo unspecified),-1.96%,–
CCC(C)Sc1nnc(-c2c[nH]c3ccccc23)n1CCOC (stereo unspecified),-6.48%,–
COc1cc(C)c(C)cc1S(=O)(=O)N1CCCc2ccccc21,5.54%,–
CSc1ccc(C2c3c(oc4ccccc4c3=O)C(=O)N2CCCN2CCOCC2)cc1 (stereo unspecified),-7.46%,–
O=C(CN1c2ccccc2S(=O)(=O)c2ccccc21)Nc1cccc(C(F)(F)F)c1,-2.21%,–
Cc1cccc(N2C(=O)c3ccc(C(=O)Nc4cccc(C(=O)O)c4)cc3C2=O)c1,–,1.51 µM (active)
CNCC(O)CN1CCN(c2ccccc2OC)CC1 (stereo unspecified),-0.912%,–
CCn1c2ccc(F)cc2c2nnc(SCCN3CCOCC3)nc21,4.01%,–
Cc1nnc(NC(=O)CSc2nc3c([nH]c4ccccc43)c(=O)n2-c2cccc(Cl)c2)s1,-1.54%,–
COCCNC(=O)CSc1c(C)cnc2c1c(=O)n(C)c(=O)n2C,-1.51%,–
O=C(CCS(=O)(=O)c1ccccc1)N(Cc1cccnc1)c1nc2c(F)cccc2s1,-1.07%,–
CSc1ccc(C#N)cc1NC(=O)c1ccc(Cl)cc1,4.33%,–
COc1cc(OC)cc(-c2nc(=S)n3ccsc3n2)c1,4.32%,–
O=[N+]([O-])c1ccc(C=Nc2ccc(Cl)cc2Cl)s1,–,2.13 µM (active)
Cc1cc(C)c2oc(-c3cccc(NC(=O)c4cccc(F)c4)c3C)nc2c1,–,0.849 µM (active)
Cc1c(Cl)cccc1NC(=O)C1CCCN(C(=O)c2cnn(-c3ccccc3)c2-n2cccc2)C1 (stereo unspecified),-17.5%,–
CCc1cc2c(-c3ccccc3)cc(=O)oc2c2c1OCN(Cc1ccc(C)cc1)C2,-2.21%,–

Compound,"activity change, negative = inhibition",Potency
Cc1ccc(N2CC(NC(=O)Cc3cccs3)CC2=O)cc1 (stereo unspecified),-1.84%,–
O=c1c2ccccc2ncn1CCCCOc1ccccc1F,–,inactive
CCn1cc(C(=O)N2CCN(c3cc(Cl)ccc3C)CC2)c(=O)c2cc(S(=O)(=O)N3CCCC3)ccc21,-11.8%,–
CC(C)c1ccc(OCC(=O)N(Cc2ccc(N(C)C)cc2)C2CCS(=O)(=O)C2)cc1 (stereo unspecified),-0.839%,–
O=C(NCCCNC(=O)c1ccccc1Cl)c1cnccn1,0.753%,–
Cc1ccc(-c2nn(CCC(=O)Nc3ccc(OC(F)(F)F)cc3)c(=O)c3ccccc23)cc1,1.85%,–
O=C1/C(=C/c2cccs2)SC(=S)N1C1CCS(=O)(=O)C1 (stereo unspecified),-10.5%,–
CC(=O)c1ccc(NC(=O)c2nc3nc(C)cc(C(F)F)n3n2)cc1,-6.41%,–
COc1ccc(NC(=O)C2CCCN(S(=O)(=O)c3cccc4nonc34)C2)cc1Cl (stereo unspecified),2.63%,–
O=C(O)c1cscn1,-0.163%,–
O=C(c1ccc(Cl)c(S(=O)(=O)N2CCCCCC2)c1)N1CCN(c2ccc(O)cc2)CC1,4.76%,–
CCCOC(=O)Nc1ccccc1C(N)=O,3.69%,–
Cc1ccnc(NC(=O)CCNS(=O)(=O)c2ccc(C)c(C)c2)c1,–,4.78 µM (active)
O=C(NCCc1ccccc1)c1ccc2c(c1)N(Cc1ccc(F)cc1)C(=O)c1ccccc1S2(=O)=O,-0.75%,–
CC(C)(C)c1nnc(N/N=C/c2ccc(O)cc2)n(N)c1=O,–,13.5 µM (active)
O=C(NCCS(=O)(=O)N1CCN(c2ccc(F)cc2)CC1)c1ccccc1Br,-0.513%,–
Cc1cccc(CSc2ccc(-c3cccs3)nn2)c1,–,12 µM (active) and 8.49 µM (active)
Cc1c(C(=O)OCC(=O)N2CCCC2=O)oc2ccccc12,–,16.9 µM (active)
Cc1sc2ncnc(Sc3nc4ccccc4s3)c2c1C,-17.6%,–
O=C(NCCN1CCOCC1)c1cccc(S(=O)(=O)Nc2ccc(F)cc2)c1,3.82%,–
O=C(CSc1nc(=O)n(Cc2cccnc2)c2c1CCC2)Nc1ccc(F)cc1F,-2.48%,–
CCOCc1nnc(NC(=O)CSc2ccc(C)cc2)s1,2.73%,–

Compound,"activity change, negative = inhibition",Potency
C/C(=N\NC(=O)Cc1ccc(Br)cc1)c1cccnc1,-0.0582%,–
O=C(NCCc1ccc(C(F)(F)F)cc1)c1ccc2c(c1)OCO2,3.23%,–
Cc1cc2c(cc3c(SCc4nc(-c5ccccc5)oc4C)nnc(C)n32)o1,-1.75%,–
OC(c1ccccc1)C(CN1CCOCC1)c1ccccc1 (stereo unspecified),-1.86%,–
Cc1ccc(NC(=O)CN2CCc3ccccc3C2)cc1C,-21.8%,–
O=C(CSc1nc2nccnc2c(=O)n1CCc1c[nH]c2ccccc12)Nc1ccccc1F,-13.8%,–
Cc1nc2ccccn2c1C(=O)NN=C1CCN(C)CC1,-1.15%,–
CCOC(=O)c1ccccc1NC(=O)c1sc2nc(-c3ccc(F)cc3)cn2c1C,-4.15%,–
CC(=O)N(C)c1ccc(NC(=O)C(F)(F)F)cc1,0.386%,–
Cc1cccc(C(=O)N2CCC(c3nc4ccccc4s3)CC2)c1,-2.17%,–
Nc1ncc(-c2cc3ccccc3oc2=O)s1,–,6.01 µM (active)
CCc1nnc(NC(=O)CCCSc2nc3ccccc3[nH]2)s1,-6.22%,–
Cc1ccccc1NC(=O)c1c(NC(=O)c2ccccc2F)sc2c1CCC(C)C2 (stereo unspecified),-1.42%,–
Cc1ccc(C)n1-c1nnc(N2CCC(C(=O)NCc3ccccc3Cl)CC2)s1,4.23%,–
Cc1ccc(CNS(=O)(=O)c2ccc(-c3cc(C(F)(F)F)on3)s2)cc1,7.56%,–
Cc1nn(-c2ccccc2)c(C)c1NC(=O)CCl,-1.67%,–
COc1ccc(C)cc1NC(=S)N1CCOCC1,5.69%,–
COc1ccc(CN2C(=O)C(C)S/C2=N/N=C/c2ccco2)cc1 (stereo unspecified),–,15.1 µM (active)
COCCNC(=O)c1ccc2c(c1)N=C(C)c1cc(C)ccc1S2,-5.31%,–
Cc1ccccc1NC(=O)Cc1nc(COC(=O)c2ccc(C(F)(F)F)cc2)cs1,3.93%,–
Cc1cccc(OCC(=O)N(Cc2ccc(C(C)C)cc2)Cc2ccco2)c1C,0.0838%,–
Cc1ccc(C(=O)CNc2ccc(F)cc2)cc1,–,4.78 µM (active)

Compound,"activity change, negative = inhibition",Potency
O=S(=O)(c1ccccc1)c1nc(-c2ccc(Cl)cc2Cl)oc1N1CCCCC1,-0.863%,–
CCC(=O)N1CCc2cc(S(=O)(=O)NC(C(=O)NCCc3ccc(C)cc3)C(C)C)ccc21 (stereo unspecified),-4.06%,–
Brc1ccccc1C1N=C(c2ccccc2)NO1 (stereo unspecified),–,19 µM (active)
C/C(=N\NC(=O)c1ccccc1F)c1ccccn1,–,2.39 µM (active)
CCN1CCN(CCCNC(=O)c2ccc3c(c2)sc2nc(-c4ccc(OC)cc4)cn23)CC1,-13.1%,–
Cc1c(Cl)cccc1NC(=O)CCS(=O)(=O)c1ccc2c(c1)oc(=O)n2C,-5.67%,–
O=C(Cc1c[nH]c2ccccc12)N/N=C/c1cccc(F)c1,-15.3%,–
CCS(=O)(=O)N1CCc2cc(C(=O)NCc3ccc(C)cc3)ccc21,-5.13%,–
CCCn1c(C)cc(/C=C(\C#N)C(=O)OCC(=O)N(C)c2c(N)n(Cc3ccccc3)c(=O)[nH]c2=O)c1C,–,10.7 µM (active)
COc1ccc(-n2nnc(-c3nsc(NC(=O)c4ccc(C)c(C)c4)n3)c2C)cc1Cl,1.79%,–
COc1ccc(/C=C/c2noc(-c3ccccc3OC(C)=O)n2)cc1,–,15.1 µM (active)
CCCCc1nn2c(=O)cc(COC(=O)c3ccccc3NC(=O)C(C)(C)C)nc2s1,-3.42%,–
CCOC(=O)c1c(S(=O)(=O)N2CCC(C(=O)NCc3ccccc3OC)CC2)c(C)n(C)c1C,2.97%,–
COc1ccc(-n2nnnc2-c2nc3ccccc3s2)cc1,–,0.601 µM (active)
CCCn1nc(NS(=O)(=O)c2ccc(F)cc2)c2cc3ccccc3nc21,1.89%,–
Cc1ccc(NC(=O)C2CCN(S(=O)(=O)c3cc(-c4noc(C)n4)ccc3C)CC2)c(C)c1,-1.93%,–
O=C(CSc1nc2ccccc2[nH]1)Nc1nc(-c2ccccc2)c(-c2ccccc2)o1,-1.43%,–
O=S(=O)(NC1CC1)c1ccc(F)c(F)c1,-2.04%,–
CCc1ccc(S(=O)(=O)c2nnn3c2nc(NCc2ccccc2OC)c2cc(Cl)ccc23)cc1,-0.594%,–
Cc1ccccc1-n1c(C)cc(/C=C2\NC(=O)NC2=O)c1C,–,1.9 µM (active)
Cn1c(NC(=O)c2ccc3c(c2)OCO3)cc(=O)n(C)c1=O,0.456%,–
Cc1cccc2c1-c1sc(C(=O)Nc3ccc(F)cc3F)cc1CO2,-14%,–

Compound,"activity change, negative = inhibition",Potency
COC(=O)c1cc(Oc2ccc(S(=O)(=O)N3CCOCC3)cc2[N+](=O)[O-])cc(C(=O)OC)c1,6.19%,–
Cc1ccccc1C(=O)N1CCC(C(=O)Nc2ccc(S(=O)(=O)N(C)C(C)C)cc2)CC1,-2.3%,–
COc1ccc(N=Cc2c(O)[nH]c3ccccc23)cc1OC,–,15.1 µM (active)
Cc1c(C(C)CCCO)oc(=O)c2c1Oc1c(C)c(C(C)C[C@@H](C)O)oc(=O)c1C2 (stereo partly specified),2.46%,–
COc1cccc(CNc2nccn(-c3ccc(OC)c(OC)c3)c2=O)c1,-2.32%,–
Cc1ccn2c(Nc3ccc4c(c3)OCCO4)c(-c3ccc(C)s3)nc2c1,–,8.49 µM (active)
Cc1csc(SCC(=O)N(c2ccccc2)C(C)C)n1,0.743%,–
CCOC(=O)c1ccc(Nc2cc(C)nc3nc(C)nn23)cc1,4.41%,–
Cc1ccc(CNC(=O)CCc2c(C)nc3nc(CNC(=O)OC(C)(C)C)nn3c2C)cc1,-4.1%,–
C/C(=N\NC(=O)CNC(=O)C(c1ccccc1)c1ccccc1)c1ccc(C)cc1,2.35%,–
CCOc1ccc(N(CC)S(=O)(=O)N2CCCC(C(=O)NCc3ccc(Cl)cc3)C2)cc1 (stereo unspecified),-15.9%,–
COc1ccc(-c2c(-c3cc(OC)cc(OC)c3)n(C)c3ccc(-c4ccn[nH]4)cc23)cc1,-0.353%,–
Cc1ccc(C(=O)/C=C/c2c(C)nn(-c3ccccc3)c2Cl)cc1,–,6.01 µM (active)
CC(C)CC(NS(=O)(=O)c1ccc2c(c1)oc(=O)n2C)C(=O)NCc1ccccc1Cl (stereo unspecified),-5.21%,–
CC1CN(C(=O)N2CCC(C(=O)NCc3ccco3)CC2)c2cc(Cl)ccc2O1 (stereo unspecified),-0.408%,–
COc1ccc(C2CC(=O)Nc3c2c(=O)nc2c(C)cccn32)cc1OC (stereo unspecified),-2.04%,–
CN(C)CCn1c2c(c(SCC(=O)NCc3ccccc3)nc1=O)CCC2,-2.52%,–
CCC(=O)Nc1ccc(-c2ccc(N3CCCCC3)nn2)cc1,–,12 µM (active)
